The source of these data is PubChem BioAssay.

The source made the active and inactive calls. Unless noted, no rule for the calls is given here.

Test [1] concerns XIP peptide (Xip251-270) binding. As to the kind of experiment: XIP fragment 251-270 binding compounds – biochemical, small-molecule microarray, fluorescence 635/667 nm, 0.1 µg/mL protein, primary screen (AID 1182). Conditions: fluorescent protein binding, 635 nm, higher = more signal, called active from +8 up or from −8 down.
A further test relates to XIP peptide (Xip251-270). As to the kind of experiment: compounds binding XIP fragment 251-270 – biochemical, small-molecule microarray, fluorescence 635/667 nm, 0.5 µg/mL protein, primary screen (AID 1183). To be noted: fluorescence 635 nm, higher = more signal.
A short description of test [2]: blood-stage malaria parasite viability loss – strain 3D7, DAPI fluorescence, 100 nL, primary screen (AID 1184).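 Also: parasites grown inside human red blood cells in medium with human serum.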 Conditions: P. falciparum 3D7 growth, 3 d, higher = more signal.
The target in test [3] is Homeobox protein Hox-A13 (Mus musculus) (UniProt Q62424). Nature of the test: disruptors of Hoxa13 oligonucleotide interaction – biochemical, fluorescence polarization, labeled oligonucleotide, primary screen (AID 1185). To be noted: Hoxa13:DNA binding, 15 min, higher = more signal, called active from +8 up or from −8 down. Background: In fluorescence polarisation assays a small probe gives low polarisation when free and higher when bound to something large.
Sequence of Homeobox protein Hox-A13 (Mus musculus) (Q62424 whole entry, looked up): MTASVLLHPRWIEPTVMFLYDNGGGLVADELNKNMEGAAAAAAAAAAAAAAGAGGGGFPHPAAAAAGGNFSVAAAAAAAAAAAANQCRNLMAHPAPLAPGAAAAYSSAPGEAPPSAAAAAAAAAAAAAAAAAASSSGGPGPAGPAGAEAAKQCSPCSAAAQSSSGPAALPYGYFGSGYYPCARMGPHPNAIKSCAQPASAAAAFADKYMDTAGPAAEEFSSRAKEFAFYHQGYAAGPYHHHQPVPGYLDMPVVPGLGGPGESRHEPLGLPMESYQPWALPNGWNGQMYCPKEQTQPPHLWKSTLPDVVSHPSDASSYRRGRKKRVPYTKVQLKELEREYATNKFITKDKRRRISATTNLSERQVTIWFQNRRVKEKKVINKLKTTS

Test [4] in a line: blockers of DNA damage checkpoint Chk1 activation – imaging, HeLa, hydroxyurea, phospho-Chk1 antibody, percent positive cells, primary screen (AID 1186). Conditions: hydroxyurea-induced phospho-Chk1 immunofluorescence imaging, higher = more signal.
A short description of test [5]: blockers of DNA damage checkpoint Chk1 activation – imaging, HeLa, hydroxyurea, phospho-Chk1 nuclear intensity, primary screen (AID 1187). To be noted: hydroxyurea-induced phospho-Chk1 immunofluorescence imaging, higher = more signal.

On to `C=CCOC(=O)[C@H]1[C@@H]2C(=O)O[C@@H](c3ccccc3)[C@@H](c3ccccc3)N2[C@@H](c2ccc(OCCOC(=O)[C@H]3C[C@H]4C(=O)N[C@@H](CCCC[N+](C)(C)C)C(=O)N4[C@H]3c3ccc(O)cc3)cc2)[C@]12C(=O)Nc1ccc(I)cc12`, for which the composite z-score was 1.7 (inactive) in test [1] and 0.848 with XIP peptide (Xip251-270). Further, the z-score is 0.615 in test [2], -2.52 (inactive) in test [3], -0.324 (inactive) in test [4] and -0.62 (inactive) in test [5].
For the molecule `[N-]=[N+]=Nc1ccccc1[C@@H]1OC(c2ccc(OCCCO)cc2)=N[C@]1(Cc1ccccc1)C(=O)N1CCOCC1`, the composite z-score in test [1] is 0.665 (inactive); in the test with XIP peptide (Xip251-270) it was 0.632. Also, the z-score was -2.32 in test [2], -4.82 (inactive) in test [3], -0.208 (inactive) in test [4] and -0.0135 (inactive) in test [5].
As to `C=CCN1C(=O)[C@]2(O[C@H](CCn3cc([C@H](O)c4ccccc4)nn3)[C@@H]([Si](C)(C)c3ccc(OC)cc3)[C@@H]2C)c2cc(N3CCC3=O)ccc21`, the composite z-score in test [1] is 0.393 (inactive); in the test on XIP peptide (Xip251-270) it was 0.128. In addition, the z-score is -2.89 in test [2], -5.76 (inactive) in test [3], -0.318 (inactive) in test [4] and -0.171 (inactive) in test [5].
As for `Cc1ccc(S[C@]2(C(=O)NCCCN(C)C)CC(=O)N(Cc3cc(C(F)(F)F)cc(C(F)(F)F)c3)[C@@H]2c2ccc(CO)cc2I)cc1`, the composite z-score in test [1] was -0.773 (inactive); in the test on XIP peptide (Xip251-270), -0.878. Further, the z-score in test [2] is 0.227; in test [3], -3.31 (inactive); in test [4] it was 0.522 (inactive); in test [5] it was 0.201 (inactive).
With `COCCCNC(=O)[C@@H]1c2ccccc2C(=O)N(Cc2ccccc2Cl)[C@H]1c1ccc(CO)cc1`, the figures for the composite z-score (in test [1]; in the test on XIP peptide (Xip251-270)) were 0.432 (inactive) and 0.0699, respectively. Further, the z-score in test [2] was 0.652; in test [3], -2.2 (inactive); in test [4], -0.57 (inactive); in test [5], -0.352 (inactive).
As to `O=C1O[C@H](c2ccccc2)[C@H](c2ccccc2)N2[C@H]1[C@@H](C(=O)N1CCCCCCC1)[C@]1(C(=O)Nc3ccc(C#CC4=CCCCC4)cc31)[C@H]2c1ccc(OCCO)cc1`, the composite z-score in test [1] is 2.27 (inactive); with XIP peptide (Xip251-270), 0.77. Also, the z-score in test [2] was -2.33; in test [3], -15.4 (active); in test [4] it was 0.606 (inactive); in test [5], 1.04 (inactive).
For the molecule `O=C1OCCC/C=C\[C@H]2OC34C=CCN(Cc5ccccc5)C(=O)[C@H]3N(CCCO)C(=O)[C@@H]4C12` (some centres not stated), the composite z-score is 0.0652 (inactive) in test [1] and -0.616 in the test with XIP peptide (Xip251-270). Further, the z-score in test [2] is -0.125; in test [3], -4.98 (inactive); in test [4] it was -0.58 (inactive); in test [5], -0.324 (inactive).
In the case of `CC(C)NC(=O)[C@@]1(C)c2ccccc2C(=O)N(Cc2cc(C(F)(F)F)cc(C(F)(F)F)c2)[C@H]1c1ccc(CO)cc1`, the composite z-score in test [1] was 0.281 (inactive); in the test with XIP peptide (Xip251-270) it was 0.427. Moreover, the z-score in test [2] was -1.54; in test [3], -3.76 (inactive); in test [4], -0.281 (inactive); in test [5], -0.197 (inactive).
In the case of `C=CC[C@]1(C(=O)NCc2ccccc2)N=C(c2ccc(OCCCO)cc2)O[C@H]1c1ccccc1N=[N+]=[N-]`, the composite z-score in test [1] was 0.525 (inactive); with XIP peptide (Xip251-270), 0.699. In addition, the z-score in test [2] is -2.18; in test [3], -1.87 (inactive); in test [4], -0.22 (inactive); in test [5], 0.148 (inactive).
Consider `CN(C)C(=O)[C@@]1(CCS(=O)(=O)c2ccccc2)COC(c2ccc(OCCCO)cc2)=N1`, for which the composite z-score in test [1] was 0.551 (inactive); in the test with XIP peptide (Xip251-270), 0.299. The z-score is -0.697 in test [2], -5.72 (inactive) in test [3], -0.0692 (inactive) in test [4] and -0.023 (inactive) in test [5].
`C=C(CCCC)/C(=C/C[C@H](OC(=O)c1ccncc1)c1ccccc1OCCO)c1cnc2ccccc2c1`: the composite z-score in test [1] was 0.8 (inactive); in the test on XIP peptide (Xip251-270), 0.575. In addition, the z-score in test [2] was -2.96; in test [3] it was -4.41 (inactive); in test [4] it was 0.618 (inactive); in test [5], 0.783 (inactive).
For the molecule `O=C(CS)NCCCCCCNC(=O)[C@@H]1C[C@@H]2C(=O)NCC(=O)N2[C@@H]1c1cccc(OCCO)c1`, the composite z-score in test [1] is 0.67 (inactive); in the test on XIP peptide (Xip251-270), 0.579. In addition, the z-score in test [2] was 0.132; in test [3], -2.98 (inactive); in test [4], 0.376 (inactive); in test [5], 0.376 (inactive).
Take `C[N+](C)(C)CCCCCCNC(=O)[C@@H]1C[C@@H]2C(=O)N[C@@H](Cc3ccccc3)C(=O)N2[C@@H]1c1cccc(OCCO)c1`: the composite z-score in test [1] was 0.694 (inactive); in the test on XIP peptide (Xip251-270) it was 0.814. In addition, the z-score was -0.145 in test [2], -4.83 (inactive) in test [3], -0.362 (inactive) in test [4] and -0.398 (inactive) in test [5].
For the molecule `C[N+](C)(C)CCCCNC(=O)[C@H]1C[C@H]2C(=O)N3CCC[C@H]3C(=O)N2[C@H]1c1cccc(OCCO)c1`, the figures for the composite z-score (in test [1]; in the test on XIP peptide (Xip251-270)) were 0.265 (inactive) and -0.465, respectively. Moreover, the z-score in test [2] was 1.2; in test [3], -2.27 (inactive); in test [4], -0.302 (inactive); in test [5], -0.124 (inactive).
With `Cc1ccccc1C(O)C1C=CC2C(=O)N(c3ccccc3)C(=O)C2N1Nc1ccc(C(C)C)cc1` (configuration not stated), the composite z-score in test [1] is 0.167 (inactive); in the test with XIP peptide (Xip251-270) it was 0.599. Further, the z-score in test [2] was -0.739; in test [3], -1.77 (inactive); in test [4], 0.524 (inactive); in test [5], 0.118 (inactive).
With `CN1C(=O)C2C=CC(C(O)c3ccc([N+](=O)[O-])cc3)N(N3CCCCC3)C2C1=O` (configuration not stated), the composite z-score is 0.0993 (inactive) in test [1] and 0.471 with XIP peptide (Xip251-270). Besides, the z-score is -0.114 in test [2], -3.98 (inactive) in test [3], -0.224 (inactive) in test [4] and -0.167 (inactive) in test [5].
Take `O=C(N1CCCCC1)[C@]1(Cc2ccccc2)N=C(c2ccc(OCCCO)cc2)O[C@@H]1c1ccccc1`: the values for the composite z-score (in test [1]; in the test on XIP peptide (Xip251-270)) were 0.0557 (inactive) and 0.657, respectively. The z-score in test [2] is -2.79; in test [3] it was -4.71 (inactive); in test [4], -0.6 (inactive); in test [5], -0.641 (inactive).
